Experimental data as given in PubChem BioAssay (NCI).
Compounds without any hit were thinned out: in the full panel of roughly 79,000, 15% have a hit. Activity calls are given as the source filed them. Cut-off read from the data, not from the text of the source: active = growth inhibition above about 70%; inactive = the rest.

Key:
[1] = NCI Yeast Anticancer Drug Screen. Data for the rad52 strain (AID 147);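 note: 0% = growth of vehicle-treated control cultures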; conditions: S. cerevisiae rad52 mutant growth inhibition, active compounds read high
Method in brief: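 Here a repair-compromised yeast strain receives each compound; its growth is then quantified and normalised to vehicle-only controls.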

[2] = NCI Yeast Anticancer Drug Screen. Data for the wt1 strain (AID 149);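 note: 0% = growth of vehicle-treated wt1 cultures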; conditions: S. cerevisiae wt1 strain (SPY 50644) growth inhibition, active compounds read high
Method in brief: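 wt1 strain grown with compound or vehicle; inhibition taken from the growth difference.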

[3] = NCI Yeast Anticancer Drug Screen. Data for the rad50EPP+ strain (AID 151);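 note: 0% = growth of vehicle-treated control cultures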; conditions: S. cerevisiae rad50 mutant strain, active compounds read high
Method in brief: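 Read-out is yeast growth inhibition relative to vehicle; cells used were the rad50EPP+ strain.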

[4] = NCI Yeast Anticancer Drug Screen. Data for the mgt1 strain (AID 153); conditions: S. cerevisiae mgt1 mutant growth inhibition, active compounds read high
Method in brief: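 Measured: inhibition of mgt1 yeast growth by compound, normalized to vehicle-treated cultures.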

[5] = NCI Yeast Anticancer Drug Screen. Data for the rad50 strain (AID 155);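 note: 0% = growth of vehicle-only cultures of the same strain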; conditions: S. cerevisiae rad50 strain growth inhibition, active compounds read high
Method in brief: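 DNA repair mutant yeast, compound exposure, growth read-out; inhibition is taken relative to vehicle.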

[6] = NCI Yeast Anticancer Drug Screen. Data for the mec2-1 strain (AID 157); conditions: S. cerevisiae mec2-1 strain, active compounds read high
Method in brief: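 Using mec2-1 yeast: add compound, measure growth, express inhibition versus vehicle-treated cultures.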

[7] = NCI Yeast Anticancer Drug Screen. Data for the sgs1 mgt1 strain (AID 161);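 note: 0% = growth of cultures given vehicle only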; conditions: S. cerevisiae sgs1 mgt1 strain, active compounds read high
Method in brief: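 Percent growth inhibition was derived by comparing compound-exposed mutant yeast with vehicle-exposed cultures. The strain carries alterations in DNA damage repair.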

[8] = NCI Yeast Anticancer Drug Screen. Data for the CLN2oe strain (AID 163);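 note: 0% = growth of vehicle-only control cultures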; conditions: S. cerevisiae CLN2oe strain, active compounds read high
Method in brief: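 Whole-cell yeast growth assay. A strain engineered for altered cell-cycle control received compound, and inhibition relative to vehicle-treated cultures was recorded.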

[9] = NCI Yeast Anticancer Drug Screen. Data for the cln2 rad14 strain (AID 165);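 note: 0% = growth equal to vehicle treated cultures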; conditions: S. cerevisiae cln2 rad14 strain, active compounds read high
Method in brief: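 Yeast strain cln2 rad14, bearing defects in cell cycle control and DNA repair, serves as the test system; values reflect growth inhibition compared with vehicle.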

[10] = NCI Yeast Anticancer Drug Screen. Data for the bub3 strain (AID 167); conditions: S. cerevisiae bub3 mutant strain, active compounds read high
Method in brief: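 In this screen, a yeast mutant lacking normal mitotic checkpoint function is challenged with compound. Relative growth versus vehicle gives the inhibition value.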

[11] = NCI Yeast Anticancer Drug Screen. Data for the wt2 strain (AID 169);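 note: 0% = growth of vehicle-treated yeast cultures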; conditions: S. cerevisiae wt2 strain growth inhibition, active compounds read high
Method in brief: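 Treated yeast vs. vehicle-treated yeast: growth inhibition determined.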

[12] = NCI Yeast Anticancer Drug Screen. Data for the mlh1 strain (AID 171);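 note: 0% = growth of vehicle-treated control cultures of the same strain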; conditions: S. cerevisiae mlh1 strain growth inhibition, active compounds read high
Method in brief: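 A yeast strain with a defined genetic lesion serves as the test organism. Cultures receive compound or vehicle, and growth is measured.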

[13] = NCI Yeast Anticancer Drug Screen. Data for the sgs1 strain (AID 173);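 note: 0% = growth of vehicle-only control cultures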; conditions: S. cerevisiae sgs1 mutant, active compounds read high
Method in brief: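 A genetically defined yeast mutant is incubated with the test compound, and its growth is compared to that of the same strain given vehicle.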

[14] = NCI Yeast Anticancer Drug Screen. Data for the mlh1 rad18 strain (AID 175); conditions: S. cerevisiae mlh1 rad18 strain growth inhibition, active compounds read high
Method in brief: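 Steps: expose repair-defective yeast to compound; measure growth; express inhibition against vehicle-treated controls.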

[15] = NCI Yeast Anticancer Drug Screen. Data for the rad18 strain (AID 177); conditions: S. cerevisiae rad18 mutant growth inhibition, active compounds read high
Method in brief: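 Measured value is growth inhibition of a yeast strain bearing a DNA repair alteration, referenced to vehicle-treated cells.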

[16] = NCI Yeast Anticancer Drug Screen. Data for the rad14 strain (AID 159);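 note: 0% = growth of vehicle-treated control cultures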; conditions: S. cerevisiae rad14 strain growth inhibition, active compounds read high
Method in brief: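 DNA repair-defective yeast, compound-exposed; % growth inhibition derived by comparison with vehicle-treated controls.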

[17] = at 5.0 µM (retest, dose inferred, filed as 0.5)
[18] = at 50.0 µM (retest, dose inferred, filed as 5.0)

Measured: growth inhibition

C=C1CCC(O)C/C1=C/C=C1\CCCC2(C)C1CCC2C(C)CCCC(C)C (stereo unspecified)
inactive: [1]; at 1.2 µM -22% | [1]; at 3.7 µM -3% | [1]; at 11.0 µM -11% | [1]; at 33.0 µM 4% | [1]; at 100.0 µM 49% | [2]; at 1.2 µM -26% | [2]; at 3.7 µM -16% | [2]; at 11.0 µM -12% | [2]; at 33.0 µM -15% | [2]; at 100.0 µM 4% | [3]; at 1.2 µM -16% | [3]; at 3.7 µM -20% | [3]; at 11.0 µM -22% | [3]; at 33.0 µM -8% | [4]; at 1.2 µM -21% | [4]; at 3.7 µM -15% | [4]; at 11.0 µM -7% | [4]; at 33.0 µM -21% | [4]; at 100.0 µM 52% | [5]; at 1.2 µM -18% | [5]; at 3.7 µM -9% | [5]; [17] 13% | [5]; at 11.0 µM 5% | [5]; at 33.0 µM 0% | [5]; at 50.0 µM 51.8% | [5]; at 100.0 µM 30% | [6]; at 1.2 µM -40% | [6]; at 3.7 µM -25% | [6]; [17] 12% | [6]; at 11.0 µM -18% | [6]; at 33.0 µM 2% | [6]; at 50.0 µM -9.05% | [6]; at 100.0 µM -15% | [7]; [17] 6% | [7]; [18] 57% | [7]; at 50.0 µM 54.9% | [8]; at 1.2 µM -11% | [8]; at 3.7 µM 8% | [8]; at 11.0 µM 2% | [8]; at 33.0 µM 6% | [8]; at 100.0 µM 39% | [9]; [17] 9% | [9]; [18] 19% | [9]; at 50.0 µM 4.95% | [10]; at 1.2 µM -25% | [10]; at 3.7 µM -23% | [10]; [17] 9% | [10]; at 11.0 µM -27% | [10]; at 33.0 µM -13% | [10]; [18] 69% | [10]; at 50.0 µM 24.1% | [10]; at 100.0 µM 7% | [11]; at 1.2 µM -8% | [11]; at 3.7 µM -14% | [11]; at 11.0 µM -18% | [11]; at 33.0 µM -27% | [11]; at 100.0 µM 22% | [12]; at 1.2 µM -24% | [12]; at 3.7 µM -26% | [12]; at 11.0 µM -26% | [12]; at 33.0 µM -5% | [12]; at 100.0 µM 18% | [13]; at 1.2 µM -23% | [13]; at 3.7 µM -6% | [13]; at 11.0 µM -25% | [13]; at 33.0 µM -13% | [13]; at 100.0 µM 35% | [14]; [17] 11% | [15]; at 1.2 µM -10% | [15]; at 3.7 µM -6% | [15]; at 11.0 µM -8% | [15]; at 33.0 µM 13% | [15]; at 100.0 µM 34%
active: [3]; at 100.0 µM 73% | [5]; [18] 84% | [6]; [18] 94% | [14]; [18] 93% | [14]; at 50.0 µM 82.9%

O=C1OC(OC/C(Br)=C(\Br)COC2OC(=O)C(Cl)=C2Cl)C(Cl)=C1Cl (stereo unspecified)
active: [5]; [18] 91% | [5]; at 50.0 µM 98.7% | [6]; [18] 98% | [6]; at 50.0 µM 96.1% | [7]; [18] 99% | [7]; at 50.0 µM 93.1% | [9]; [18] 96% | [10]; [18] 93% | [10]; at 50.0 µM 93.6% | [14]; [18] 96% | [14]; at 50.0 µM 94.3%
inactive: [1]; at 1.2 µM 0% | [1]; at 3.7 µM 2% | [1]; at 11.0 µM 3% | [1]; at 33.0 µM 5% | [1]; at 100.0 µM 15% | [2]; at 1.2 µM 0% | [2]; at 3.7 µM 0% | [2]; at 11.0 µM 2% | [2]; at 33.0 µM 8% | [2]; at 100.0 µM 18% | [3]; at 1.2 µM -1% | [3]; at 3.7 µM 1% | [3]; at 11.0 µM 3% | [3]; at 33.0 µM 6% | [3]; at 100.0 µM 16% | [4]; at 1.2 µM -5% | [4]; at 3.7 µM -1% | [4]; at 11.0 µM 2% | [4]; at 33.0 µM 3% | [4]; at 100.0 µM 9% | [5]; at 1.2 µM 0% | [5]; at 3.7 µM 1% | [5]; [17] 37% | [5]; at 11.0 µM 0% | [5]; at 33.0 µM 7% | [5]; at 100.0 µM 15% | [6]; at 1.2 µM -2% | [6]; at 3.7 µM 2% | [6]; [17] 20% | [6]; at 11.0 µM 5% | [6]; at 33.0 µM 13% | [6]; at 100.0 µM 26% | [16]; at 1.2 µM 1% | [16]; at 3.7 µM 2% | [16]; at 11.0 µM 4% | [16]; at 33.0 µM 9% | [16]; at 100.0 µM 16% | [7]; [17] 39% | [9]; [17] 17% | [9]; at 50.0 µM 57.6% | [10]; at 1.2 µM 0% | [10]; at 3.7 µM -2% | [10]; [17] 13% | [10]; at 11.0 µM -4% | [10]; at 33.0 µM 1% | [10]; at 100.0 µM 16% | [11]; at 1.2 µM -1% | [11]; at 3.7 µM -2% | [11]; at 11.0 µM 0% | [11]; at 33.0 µM 3% | [11]; at 100.0 µM 10% | [12]; at 1.2 µM -1% | [12]; at 3.7 µM 0% | [12]; at 11.0 µM 2% | [12]; at 33.0 µM 4% | [12]; at 100.0 µM 12% | [13]; at 1.2 µM -1% | [13]; at 3.7 µM 0% | [13]; at 11.0 µM 0% | [13]; at 33.0 µM 6% | [13]; at 100.0 µM 20% | [14]; [17] 53% | [15]; at 1.2 µM 1% | [15]; at 3.7 µM 3% | [15]; at 11.0 µM 9% | [15]; at 33.0 µM 24% | [15]; at 100.0 µM 60%
